According to the supplement of paper PMC10849652:
Targets with a hit are over-represented here; the source holds about 7,900 in all. About 0.6% of all pairs of compound and target were hits.

Tests used:
Assay in all cases: log2 fold change, soluble protein after heating vs DMSO (PISA); higher = thermal stabilisation; K562 cells, 10 uM, 30 min; active = over 0.2 and 3.5 SD of the protein, either way, in both replicates (recomputed)
[1] = compound: C1=CC=C(C=C1)[C@H](COC2=CC3=C(C=C2)NC(=O)N3)NC(=O)C4=CC=CN(C4=O)CC5=CC(=C(C=C5)F)F
Method in brief: (§1)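 K562 cells at 2×10^6 cells/mL were given 10 μM compound for 30 min. Aliquots then went through 3 min of heating across 48°C-58°C, were pooled, and were extracted in PBS with 0.5% NP-40 at 4°C, and the supernatant after 21,000xg for 90 min was quantified by TMTpro 16plex LC-MS/MS with channel sums equalised. Thermal stability relative to control samples, from duplicates, is given as log2 fold change.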

[2] = compound: CC1=C(SC2=C1C(=N[C@H](C3=NN=C(N32)C)CC(=O)N)C4=CC=C(C=C4)Cl)C
Method in brief: as §1

[3] = compound: CC1=C2C(=CC=C1)N=C(N(C2=O)C3=CC=CC=C3C)CN4C=NC5=C(N=CN=C54)N
Method in brief: as §1

[4] = compound: Cc1sc2c(c1C)C(c1ccc(Cl)cc1)=N[C@@H](CC(=O)OC(C)(C)C)c1nnc(C)n1-2
Method in brief: as §1

[5] = compound: c1ccc([C@@H]2C[C@H]2NC2CCNCC2)cc1
Method in brief: as §1

Measured: log2 fold change

COCH (UniProt O43405)
Sequence of UniProt O43405 (O43405 whole entry, looked up): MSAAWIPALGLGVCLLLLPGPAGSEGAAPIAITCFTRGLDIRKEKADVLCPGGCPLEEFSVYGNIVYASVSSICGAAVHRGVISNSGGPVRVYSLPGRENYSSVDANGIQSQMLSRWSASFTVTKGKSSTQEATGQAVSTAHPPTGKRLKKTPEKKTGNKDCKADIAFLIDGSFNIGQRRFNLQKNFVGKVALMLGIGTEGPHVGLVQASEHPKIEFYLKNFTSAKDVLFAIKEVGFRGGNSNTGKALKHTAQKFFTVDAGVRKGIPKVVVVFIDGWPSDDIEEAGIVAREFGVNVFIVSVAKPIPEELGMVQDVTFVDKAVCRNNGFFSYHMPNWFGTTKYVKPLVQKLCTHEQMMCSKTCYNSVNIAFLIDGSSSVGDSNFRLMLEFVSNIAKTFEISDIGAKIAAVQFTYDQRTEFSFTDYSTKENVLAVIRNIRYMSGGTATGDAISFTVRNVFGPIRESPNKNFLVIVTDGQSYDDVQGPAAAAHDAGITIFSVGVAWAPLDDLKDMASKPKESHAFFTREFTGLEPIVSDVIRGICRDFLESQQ
inactive: [1] 0.006 | [2] 0.061 | [3] -0.193 | [4] 0.144 | [5] 0.006

CDK1 (UniProt P06493)
Sequence of UniProt P06493 (P06493 whole entry, looked up): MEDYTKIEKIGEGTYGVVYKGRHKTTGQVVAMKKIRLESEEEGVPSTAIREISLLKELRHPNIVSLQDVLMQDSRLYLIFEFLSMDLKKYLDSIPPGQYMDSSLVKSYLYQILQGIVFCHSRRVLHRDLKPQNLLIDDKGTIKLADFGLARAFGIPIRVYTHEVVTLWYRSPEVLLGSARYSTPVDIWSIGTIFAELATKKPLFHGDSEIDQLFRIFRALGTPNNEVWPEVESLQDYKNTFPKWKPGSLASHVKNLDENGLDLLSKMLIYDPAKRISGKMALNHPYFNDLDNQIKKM
inactive: [1] -0.019 | [2] 0.036 | [3] 0.003 | [4] 0.019 | [5] 0.037

CSNK2A1 (UniProt P68400)
inactive: [1] 0.018 | [2] 0.033 | [3] 0.018 | [4] -0.008 | [5] 0.02

CELF2 isoform 3 (UniProt O95319)
Sequence of UniProt O95319 (O95319 whole entry, looked up): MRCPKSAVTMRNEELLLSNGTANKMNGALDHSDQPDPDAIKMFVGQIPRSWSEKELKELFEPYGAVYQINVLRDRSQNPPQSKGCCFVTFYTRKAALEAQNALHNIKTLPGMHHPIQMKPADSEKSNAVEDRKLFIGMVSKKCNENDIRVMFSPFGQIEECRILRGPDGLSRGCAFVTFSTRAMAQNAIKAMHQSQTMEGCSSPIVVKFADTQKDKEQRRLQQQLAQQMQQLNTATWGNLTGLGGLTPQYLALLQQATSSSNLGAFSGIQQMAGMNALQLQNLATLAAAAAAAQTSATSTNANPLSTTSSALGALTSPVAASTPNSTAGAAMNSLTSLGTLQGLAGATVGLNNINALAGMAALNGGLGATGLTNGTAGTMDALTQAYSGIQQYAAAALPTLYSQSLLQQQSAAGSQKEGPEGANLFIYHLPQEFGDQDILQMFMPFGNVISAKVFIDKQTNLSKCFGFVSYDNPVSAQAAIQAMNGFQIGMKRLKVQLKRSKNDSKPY
inactive: [1] -0.005 | [2] 0.119 | [3] 0.013 | [4] 0.071 | [5] -0.014

CD68 (UniProt P34810)
inactive: [1] 0.021

CASP2 (UniProt P42575)
Sequence of UniProt P42575 (P42575 whole entry, looked up): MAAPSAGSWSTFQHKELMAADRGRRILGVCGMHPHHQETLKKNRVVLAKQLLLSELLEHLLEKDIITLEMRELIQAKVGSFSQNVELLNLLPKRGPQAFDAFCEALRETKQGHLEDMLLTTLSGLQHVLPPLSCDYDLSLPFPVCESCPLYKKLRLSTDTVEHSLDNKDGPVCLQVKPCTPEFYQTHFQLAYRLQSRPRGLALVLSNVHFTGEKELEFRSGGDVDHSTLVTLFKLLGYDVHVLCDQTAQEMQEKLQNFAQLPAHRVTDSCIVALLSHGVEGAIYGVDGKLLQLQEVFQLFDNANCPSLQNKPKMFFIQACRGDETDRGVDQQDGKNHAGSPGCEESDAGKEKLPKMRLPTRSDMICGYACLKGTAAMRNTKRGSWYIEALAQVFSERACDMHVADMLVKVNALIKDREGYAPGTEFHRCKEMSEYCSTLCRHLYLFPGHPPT
inactive: [1] -0.039 | [2] 0.016 | [3] 0.027 | [4] -0.01 | [5] -0.039

CS (UniProt F8VU34)
inactive: [1] -0.03

C19orf53 (UniProt Q9UNZ5)
inactive: [1] 0.105 | [2] -0.258 | [3] -0.266 | [4] 0.203 | [5] -0.01

CASP7 isoform 3 (UniProt P55210)
inactive: [1] 0.12

CENPE (UniProt Q02224)
Sequence of UniProt Q02224 (Q02224 whole entry, looked up): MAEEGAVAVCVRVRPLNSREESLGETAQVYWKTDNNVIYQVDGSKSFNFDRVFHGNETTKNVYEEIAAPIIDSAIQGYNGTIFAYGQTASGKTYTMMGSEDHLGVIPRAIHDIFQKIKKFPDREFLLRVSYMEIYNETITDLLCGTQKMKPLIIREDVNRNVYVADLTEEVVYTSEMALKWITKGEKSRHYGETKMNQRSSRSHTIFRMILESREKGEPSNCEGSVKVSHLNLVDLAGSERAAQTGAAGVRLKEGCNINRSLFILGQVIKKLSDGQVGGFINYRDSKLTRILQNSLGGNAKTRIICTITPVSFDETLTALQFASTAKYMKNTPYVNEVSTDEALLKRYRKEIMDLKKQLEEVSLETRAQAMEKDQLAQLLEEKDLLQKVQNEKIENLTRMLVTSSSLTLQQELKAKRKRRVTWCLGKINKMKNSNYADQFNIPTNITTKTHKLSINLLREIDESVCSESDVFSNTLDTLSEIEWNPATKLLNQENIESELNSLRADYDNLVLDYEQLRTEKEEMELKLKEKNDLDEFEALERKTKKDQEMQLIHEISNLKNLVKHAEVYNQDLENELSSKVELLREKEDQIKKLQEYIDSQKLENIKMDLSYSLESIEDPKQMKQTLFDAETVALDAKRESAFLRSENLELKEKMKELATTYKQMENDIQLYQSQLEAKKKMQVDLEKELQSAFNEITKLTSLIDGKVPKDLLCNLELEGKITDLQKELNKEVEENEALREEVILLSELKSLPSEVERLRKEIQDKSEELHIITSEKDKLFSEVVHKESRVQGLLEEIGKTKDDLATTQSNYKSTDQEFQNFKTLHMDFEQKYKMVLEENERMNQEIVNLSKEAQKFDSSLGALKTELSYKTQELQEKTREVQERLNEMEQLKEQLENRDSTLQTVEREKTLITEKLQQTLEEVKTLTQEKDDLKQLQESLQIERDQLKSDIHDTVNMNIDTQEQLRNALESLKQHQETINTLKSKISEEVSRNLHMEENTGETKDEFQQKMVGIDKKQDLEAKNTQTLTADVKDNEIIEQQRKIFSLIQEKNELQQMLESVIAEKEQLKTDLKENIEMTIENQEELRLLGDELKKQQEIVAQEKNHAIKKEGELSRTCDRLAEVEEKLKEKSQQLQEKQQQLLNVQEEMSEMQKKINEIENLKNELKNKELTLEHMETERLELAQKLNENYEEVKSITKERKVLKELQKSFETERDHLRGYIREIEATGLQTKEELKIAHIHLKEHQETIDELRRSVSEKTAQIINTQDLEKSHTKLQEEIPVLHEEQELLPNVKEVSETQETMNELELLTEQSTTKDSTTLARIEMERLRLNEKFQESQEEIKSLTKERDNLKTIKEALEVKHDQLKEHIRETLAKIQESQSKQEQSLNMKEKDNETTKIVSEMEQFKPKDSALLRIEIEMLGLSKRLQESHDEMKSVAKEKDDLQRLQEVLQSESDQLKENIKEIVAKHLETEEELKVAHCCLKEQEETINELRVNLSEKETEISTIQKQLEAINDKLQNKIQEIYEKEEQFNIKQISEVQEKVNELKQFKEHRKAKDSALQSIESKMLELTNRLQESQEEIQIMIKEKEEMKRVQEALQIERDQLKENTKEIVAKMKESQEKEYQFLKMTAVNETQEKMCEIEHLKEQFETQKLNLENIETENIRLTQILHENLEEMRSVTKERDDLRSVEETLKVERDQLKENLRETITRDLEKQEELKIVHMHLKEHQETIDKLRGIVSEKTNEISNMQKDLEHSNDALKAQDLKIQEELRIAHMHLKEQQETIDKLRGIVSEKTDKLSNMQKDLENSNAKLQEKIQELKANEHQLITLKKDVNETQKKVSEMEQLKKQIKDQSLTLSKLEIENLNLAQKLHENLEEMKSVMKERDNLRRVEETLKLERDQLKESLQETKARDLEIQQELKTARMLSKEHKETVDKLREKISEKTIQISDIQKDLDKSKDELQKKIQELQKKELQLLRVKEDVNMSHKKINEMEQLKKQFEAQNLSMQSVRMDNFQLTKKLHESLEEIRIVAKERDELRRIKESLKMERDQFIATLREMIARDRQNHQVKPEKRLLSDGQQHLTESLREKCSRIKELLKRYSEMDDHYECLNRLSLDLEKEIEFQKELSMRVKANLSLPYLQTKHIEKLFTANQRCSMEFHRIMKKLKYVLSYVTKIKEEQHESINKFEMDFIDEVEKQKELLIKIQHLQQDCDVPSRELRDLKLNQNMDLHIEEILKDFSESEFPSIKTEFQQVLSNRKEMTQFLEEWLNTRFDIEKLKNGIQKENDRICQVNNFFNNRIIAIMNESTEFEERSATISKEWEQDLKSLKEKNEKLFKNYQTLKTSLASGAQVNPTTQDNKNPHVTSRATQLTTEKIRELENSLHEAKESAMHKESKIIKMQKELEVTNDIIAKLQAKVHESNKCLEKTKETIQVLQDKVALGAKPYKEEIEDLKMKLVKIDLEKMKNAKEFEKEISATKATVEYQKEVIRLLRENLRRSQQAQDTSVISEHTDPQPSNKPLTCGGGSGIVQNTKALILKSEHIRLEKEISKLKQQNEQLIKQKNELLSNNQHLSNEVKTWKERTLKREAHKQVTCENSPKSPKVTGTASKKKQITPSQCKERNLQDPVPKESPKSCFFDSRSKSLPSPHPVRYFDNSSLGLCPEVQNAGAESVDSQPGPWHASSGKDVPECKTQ
inactive: [1] -0.005 | [2] -0.139 | [3] 0.049 | [4] -0.001 | [5] -0.362

COASY isoform 2 (UniProt Q13057)
Sequence of UniProt Q13057 (Q13057 whole entry, looked up): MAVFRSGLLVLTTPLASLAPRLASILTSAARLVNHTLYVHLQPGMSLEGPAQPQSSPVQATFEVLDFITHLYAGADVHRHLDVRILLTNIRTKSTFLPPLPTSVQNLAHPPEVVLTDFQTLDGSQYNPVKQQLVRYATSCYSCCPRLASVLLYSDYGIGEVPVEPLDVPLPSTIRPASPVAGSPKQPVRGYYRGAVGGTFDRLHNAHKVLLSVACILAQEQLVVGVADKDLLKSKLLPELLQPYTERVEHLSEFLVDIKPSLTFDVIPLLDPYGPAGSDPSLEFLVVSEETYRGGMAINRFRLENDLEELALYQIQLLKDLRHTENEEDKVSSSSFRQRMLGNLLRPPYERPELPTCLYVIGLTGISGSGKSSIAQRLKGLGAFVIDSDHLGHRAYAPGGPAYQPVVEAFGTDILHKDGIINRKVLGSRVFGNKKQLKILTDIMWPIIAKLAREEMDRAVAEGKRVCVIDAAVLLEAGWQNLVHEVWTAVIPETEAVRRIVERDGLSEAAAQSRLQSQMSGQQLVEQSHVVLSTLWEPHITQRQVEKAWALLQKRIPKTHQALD
inactive: [1] -0.03 | [2] 0.054 | [3] 0.053 | [4] -0.037 | [5] -0.021
